Data as given in PubChem BioAssay AID1445 (SRMLSC, 2008).
The campaign covered roughly 220,000 compounds. About 910 (0.41%) were called active.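 Rule for the calls: active = primary inhibition above the hit cutoff, then over 50% inhibition at one or more dose response concentrations (cut at about 23% in these data, passing the limit was not always enough); inconclusive = conflicting primary data, or primary hits not chosen for dose response; inactive = low primary inhibition, or under 50% at every dose.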 Shown is part of a subset that was picked to be rich in actives. Entries with a potency or affinity are not part of this list.

Each molecule was assayed against Aminopeptidase N (Plasmodium falciparum (isolate 3D7)) (UniProt O96935) (assay: malaria alanyl aminopeptidase activity blockers – biochemical, fluorogenic H-Leu-NHMec substrate, 1536-well (AID 1445;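 note: plate controls were DMSO full reaction for no effect and no enzyme background for full effect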)). Settings: recombinant M1AAP, H-Leu-NHMec fluorogenic kinetic assay; at 30 µM, hits give high values unless noted.
Sequence of Aminopeptidase N (Plasmodium falciparum (isolate 3D7)) (O96935 whole entry, looked up): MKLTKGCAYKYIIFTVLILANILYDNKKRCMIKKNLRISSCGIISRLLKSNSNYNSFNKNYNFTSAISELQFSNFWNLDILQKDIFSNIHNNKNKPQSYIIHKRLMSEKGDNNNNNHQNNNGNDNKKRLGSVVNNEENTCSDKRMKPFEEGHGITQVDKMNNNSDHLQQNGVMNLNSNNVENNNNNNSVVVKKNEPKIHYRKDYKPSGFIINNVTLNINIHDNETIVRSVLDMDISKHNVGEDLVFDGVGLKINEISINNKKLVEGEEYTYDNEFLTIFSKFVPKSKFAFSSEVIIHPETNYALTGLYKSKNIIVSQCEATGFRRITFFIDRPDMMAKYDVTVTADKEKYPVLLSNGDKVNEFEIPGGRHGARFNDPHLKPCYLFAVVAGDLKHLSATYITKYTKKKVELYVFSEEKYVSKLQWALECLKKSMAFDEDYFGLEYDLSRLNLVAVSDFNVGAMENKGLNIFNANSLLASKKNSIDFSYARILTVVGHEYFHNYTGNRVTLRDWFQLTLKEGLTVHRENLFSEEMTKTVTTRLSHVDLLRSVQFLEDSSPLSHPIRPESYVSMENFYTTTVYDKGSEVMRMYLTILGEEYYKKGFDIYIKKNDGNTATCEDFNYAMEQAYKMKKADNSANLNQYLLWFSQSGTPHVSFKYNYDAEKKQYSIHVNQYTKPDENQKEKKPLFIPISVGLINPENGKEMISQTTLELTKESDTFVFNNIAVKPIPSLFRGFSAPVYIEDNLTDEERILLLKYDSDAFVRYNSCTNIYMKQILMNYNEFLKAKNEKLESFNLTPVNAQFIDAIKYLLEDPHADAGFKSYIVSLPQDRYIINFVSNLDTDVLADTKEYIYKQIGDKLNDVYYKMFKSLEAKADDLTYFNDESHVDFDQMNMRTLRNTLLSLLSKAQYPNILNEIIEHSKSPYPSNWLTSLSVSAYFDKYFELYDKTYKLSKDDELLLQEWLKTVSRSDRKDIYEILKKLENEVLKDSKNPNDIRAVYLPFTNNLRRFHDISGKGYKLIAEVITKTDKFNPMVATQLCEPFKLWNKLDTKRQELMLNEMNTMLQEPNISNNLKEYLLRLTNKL

Row | SMILES | inhibition
1 | COc1ccc(OC)c(/C=C2\SC(=S)N(Cc3cccnc3)C2=O)c1 | -5.9% (inactive)
2 | Cc1ccc(NC(=O)CCNS(=O)(=O)c2ccc3c(c2)c(=O)n(C)c(=O)n3C)cc1C | 9.45% (inactive)
3 | Cc1ccc(-c2ccc(/C=N\NC(=O)c3cc4c(ccc5ccccc54)o3)o2)cc1[N+](=O)[O-] | 2.34% (inactive)
4 | CCO[C@H]1OC(C(=O)N2CCOCC2)=C[C@@H](c2ccc(Br)cc2)[C@@H]1CCCO | -2.33% (inactive)
5 | O=[N+]([O-])c1cc(C(F)(F)F)ccc1N/N=C/c1cc2ccccc2nc1Cl | -1.36% (inactive)
6 | CCN(CC)S(=O)(=O)c1cccc(C(=O)Nc2cccnc2)c1 | -0.19% (inactive)
7 | CCOC(=O)CC(NC(C)=O)c1ccc([N+](=O)[O-])cc1 (stereo not given) | 2.95% (inactive)
8 | Cc1ccccc1OCc1nc2ccccc2c(=O)n1NC(=O)c1ccco1 | 22.7% (inactive)
9 | C/C(=N/NC(=O)CN1CCN(S(=O)(=O)c2ccc(Br)cc2)CC1)c1ccco1 | 3.47% (inactive)
10 | CC(C)(C)NC(=O)C(=O)NNC(=O)COc1ccccc1 | 20.1% (inactive)
11 | CCOc1ccc(S(=O)(=O)N2CCOCC2)cc1[N+](=O)[O-] | 1.27% (inactive)
12 | CCOC(=O)C1CCCN(C(=O)c2cc(-c3ccc(F)cc3)nc3ccccc23)C1 (stereo not given) | 0.66% (inactive)
13 | Cn1c(SCC(=O)c2ccc(F)cc2)nnc1-c1cnccn1 | -2.54% (inactive)
14 | Cc1ccc(C)c2c1cc(C)c1nnc(SCC(=O)N3CCCc4ccccc43)n12 | 3.01% (inactive)
15 | Cc1ccc(S(=O)(=O)NC(=O)NCCCCNC(=O)NS(=O)(=O)c2ccc(C)cc2)cc1 | 0.51% (inactive)
16 | O=C(NCCc1c[nH]c2ccccc12)C(=O)NCC1OCCCN1S(=O)(=O)c1ccc(F)cc1 (stereo not given) | 4.14% (inactive)
17 | COc1cc2c(cc1OC)CN(C(=O)CSc1nc(C)cc(C)c1C#N)CC2 | 3.39% (inactive)
18 | Cc1cccc(-c2c3c(=O)n(C)c(=O)n(C)c3cn2C(C)(C)C)c1 | 7.14% (inactive)
19 | Cc1cccc(N2CCN(Cc3cnc(Cl)s3)CC2C)c1 (stereo not given) | 3.39% (inactive)
20 | O=C1CCC(=O)N1N1C(=O)C2C3c4ccccc4C(c4ccccc43)C2C1=O (stereo not given) | 0.65% (inactive)
21 | O=C(COc1ccccc1[N+](=O)[O-])Nc1cccnc1 | 7.9% (inactive)
22 | Cc1cc(Cl)n2c(nc3ccccc32)c1C#N | -0.99% (inactive)
23 | COc1ccc(CN2C(=O)c3cccc4cccc(c34)C2=O)cc1 | -0.38% (inactive)

Row | SMILES | inhibition
24 | CCCCCCCC(=O)NC1=NC(=O)C(C)(C)S1 | -0.69% (inactive)
25 | CSc1ncc(Cl)c(C(=O)Nc2cccc(C)c2)n1 | 6.29% (inactive)
26 | COc1ccccc1C(=O)Nn1c(C2CCC2)nc2ccccc2c1=O | 28.5% (inactive)
27 | c1ccc(N2N=C(c3cccs3)CC2c2ccco2)cc1 (stereo not given) | 18.2% (inactive)
28 | CC(=O)/C(N=Nc1ccc(C(=O)O)cc1)=C(\C)O | 7.52% (inactive)
29 | COc1cccc(-n2c(CN3CCN(Cc4ccccc4)CC3)nc3ccc([N+](=O)[O-])cc3c2=O)c1 | 4.64% (inactive)
30 | CC(=O)Nc1ccccc1-c1nc2ccc(C(=O)N3CCN(c4ccccc4)CC3)cc2[nH]c1=O | 28% (active)
31 | COc1cc(/C=N/Nc2nc3ccccc3s2)cc([N+](=O)[O-])c1O | 32.1% (inactive)
32 | C=CCNc1nc2ccccc2c(=O)[nH]1 | 7.55% (inactive)
33 | CCN(CC)NC(=S)Nc1ccccc1 | -2.71% (inactive)
34 | C/C(Cc1ccccc1)=N/NC(=O)CCCC(=O)N/N=C(/C)Cc1ccccc1 | 1.32% (inactive)
35 | COc1ccc2cc1Oc1ccc(cc1)C[C@H]1c3c(cc4c(c3Oc3cc5c(cc3OC)CCN(C)[C@@H]5C2)OCO4)CCN1C | 2.7% (inactive)
36 | O=C(N1CCOCC1)N1CCC(NC(=O)C23CC4CC(CC(C4)C2)C3)CC1 | -1.68% (inactive)
37 | O=C(N/N=C/c1cc(Br)cc(Br)c1O)c1ccncc1 | 36.7% (inactive)
38 | CC(C)COC(=O)N(C)c1ccc(C(O)(C(F)(F)F)C(F)(F)F)cc1 | 11.6% (inactive)
39 | Cc1cc(-c2n[nH]c(=S)n2/N=C/C=C/c2ccccc2)n[nH]1 | 16.6% (inactive)
40 | c1ccc(-c2ccc(CN3C[C@@H]4C(c5ccccc5)C5(c6ccccc6)CC4(C5)[C@H]3c3ccccc3)cc2)cc1 (stereo not given in full) | -2.33% (inactive)
41 | CC(CCC(=O)O)C1CC[C@@]2(C)C3C(=O)CC4C(C)(C)C(O)CC[C@]4(C)C3C(=O)C[C@]12C (stereo not given in full) | 3% (inactive)
42 | COc1cccc(NC(=S)N(CCc2ccc(OC)c(OC)c2)Cc2ccccn2)c1 | 4.47% (inactive)
43 | C=CCn1c(CNc2ccc(C)cc2)nnc1SCC(=O)N/N=C/c1ccc(O)cc1O | 37% (active)
44 | O=C(NCc1ccc2c(c1)OCO2)C1CCCN1C(=O)Nc1ccc(F)cc1 (stereo not given) | 11.2% (inactive)
45 | CCOC(Cn1c(SCc2cc(C(C)=O)ccc2OC)nc2ccccc2c1=O)OCC | 2.96% (inactive)
